This is a sample that favours compounds with a hit; in the whole collection about 1.4% have one here.
N370S GC mod: inhibitors or activators of N370S glucocerebrosidase for Gaucher disease; N370S GC spleen homogenate, 4MU-glucoside fluorescence; 330,000 compounds, 0.092% hits; P04062; Potency, µM (top dose mostly 59.4 µM), without a hit: at the highest dose activity change, negative = inhibition, usual class: inhibitors;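 further: potency means the concentration at half of the fitted maximal effect; 0% = full enzyme activity and -100% = no enzyme basal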
BRCA1 expr up: increases BRCA1 expression; MCF7-BRCA1-FFLuc reporter, luminescence, 48 h; response scale: scaled: vehicle 0%, 10 µM genistein 100%; Potency, µM (series often up to 46.1 µM), for inactives: at the top dose activation, hits mostly activators; 380,000 compounds, 1.1% hits; AID 624202; further: potency means the concentration at half of the fitted maximal effect; nearly all actives have a fitted effect of over 80% in size
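MCF7-BRCA1-FFLuc, 2000 cells/well; 2 h attach, 37 °C/5% CO2; compound 48 h; luciferase substrate 15 min; luminescence end-point. Norm. to genistein 10 microM max activation and DMSO; concentration-response curves fitted.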
BCR signal inh: blocks chronic active B-cell receptor signaling. ABC-DLBCL IkBa-CBG/CBR reporter, luminescence ratio, 4 h. 340,000 compounds, 0.05% hits. Potency, µM (series often up to 46.1 µM), for inactives: at the highest dose activity change, negative = inhibition, hits mostly inhibitors; active means well fitted inhibition curve with a large enough effect in the signal ratio, with a control signal flat, not every such curve was filed as active; inconclusive means small, poorly fitted or top-dose-only effect, or effect the other way, or a change in a side signal; the % refers to the signal ratio;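 further: potency means the concentration at half of the fitted maximal effect; plate controls were basal doxycycline-induced cells for no effect and cells given 10 µM MG132 for full effect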
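Doxycycline induced both beetle luciferases in TMD8 lymphoma cells; IKK-driven degradation limits the IkappaBalpha-fused green signal, while red luminescence normalises for cell number and nonspecific effects. Compounds tested up to 46 uM, 4 hrs.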
Integrin act MD: activates integrin-mediated alleviation for muscular dystrophy; 350,000 compounds, 0.064% hits; alpha7betagal myoblasts, beta-gal FDG fluorescence, 48 h; Potency, µM (series often up to 38.3 µM), inactives show at the top dose activation, usual class: activators;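 further: potency means the concentration at half of the fitted maximal effect; 100% = response of the positive control SU9516; nearly all actives have a fitted effect of over 60% in size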
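Alpha7betagal+/- myoblasts (passage 13) were plated 16-24 hr, then exposed to compounds (1:260 dilution of DMSO stock) for 48 hours at 37C. After MPER lysis, β-galactosidase reporter activity was read as FDG fluorescence (ex 480/em 540) after 30 minutes.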
IL2 activator: IL-2 activation | IL-2 activation reporter assay, cell-based qHTS; stimulated with anti-CD3/CD4/CD28 beads; in transgenic mouse T cells | AID 652025 | 360,000 compounds, 0.065% hits | activation, % (series mostly up to about 46 µM); in the data active means activation above about 50%; inconclusive means mostly about 30% to 49%; further: 0% is about no effect
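Readout is EGFP and DsRed signal by fluorescent plate cytometry after 18 h at 37 degrees C. Transgenic mouse T cells (750/well) received compound for 60 min before bead stimulation (anti-CD3, anti-CD4, anti-CD28); memory T cells served as non-tolerant control.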
Nrf2 activator: Nrf2 pathway activation; AREc32 ARE-luciferase reporter (MCF7-derived line), luminescence, 24 h; Potency, µM (highest dose often 46.1 µM), inactives show at the highest dose activation, usual class: activators; 410,000 compounds, 0.31% hits; AID 624171; further: potency means the concentration at half of the fitted maximal effect; % of control where 0% means no effect; nearly all actives have a fitted effect of over 65% in size
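Luciferase luminescence (Steady-Glo, 30 min at room temperature) served as the read-out of ARE activation in AREc32 cells treated with compounds for 24 hr at 37 deg C.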
An asterisk follows results filed as active; u = inconclusive; x = no result given; [ ] = remark or other dose. Unless noted, the call rests on the fitted dose curve; in most records, active means well fitted curve in the direction sought with a large enough effect; inconclusive means small, poorly fitted or top-dose-only effect, or another doubt; inactive means no such curve, though single readings can be large; an effect the other way counts as inactive or inconclusive.

SMILES	N370S GC mod	BRCA1 expr up	BCR signal inh	Integrin act MD	IL2 activator	Nrf2 activator
CC1OC1c1ccc(-c2ccc(C3OC3C)cc2)cc1 (centres undefined)	x	5µM*	x	8%	1	4%
Cc1nc2cc(C(=O)NCCC3=CCCCC3)ccc2n1-c1ccc(Br)cc1	x	x	u	x	x	-1%
O=C1CN(C(=O)COc2ccc(Cl)cc2Cl)c2ccccc2N1	3%	23%	2%	9%	-2	0%
COc1cc(/C=C/c2ccnc3ccccc23)ccc1N(C)C	x	11%	x	x	x	x
CC(=O)n1nc(-c2ccc(C)cc2)nc1NCc1ccc(F)cc1	6%	3.2µM*	u	7%	0	2%
COc1ccc(-c2nn(C)c(=O)c3ccccc23)cc1CNS(C)(=O)=O	-1%	-24%	18µM*	18%	1	5%
COc1cccc(C(=O)Nc2ccc3ccccc3c2)c1	6%	94%	u	14%	-1	0%
Cc1c2cnccc2c(C)c2c1oc1ccccc12	x	21%	x	-3%	-6	25%
COc1ccc2nc(N3CCCCC3)c(C#N)cc2c1	8%	11µM*	u	16%	0	6%
CCOC(=O)c1ccc(NC(=O)C23CCC(C)(C(=O)O2)C3(C)C)cc1 (centres undefined)	2%	10µM*	6%	3%[7.66 µM]	-1	2%
O=C(NCCc1c[nH]c2ccccc12)c1ccc(Cl)cc1	10%	3.5µM*	-8%	u	0	6%
CC(=O)c1cnc(Nc2ccccc2)s1	x	99%	4%	16%	0	9%
CC(C(=O)OCC(=O)c1ccc(Br)cc1)N1C(=O)C2C3CCC(C3)C2C1=O (centres undefined)	-19%	-14%	1%	40%	0	0%
Cc1ccccc1-c1nccc(NCc2cccs2)n1	4.5µM*	x	x	x	x	x
CCCc1cc(C(=O)Nc2ccc(F)c(Cl)c2)no1	-10%	11µM*	u	-14%	0	4%
Cn1c2ccccc2c2ncn(CCCN3CCOCC3)c(=O)c21	10%	0%	6%	5%	-3	4%
CC(C)[C@H](NC(=O)c1cccc(CN(Cc2ccccc2)C(=O)c2ccccc2)c1)C(=O)O	x	-5%	x	17%	-3	-1%
CCc1noc(C)c1C(=O)NCCc1ccccc1	0%	10µM*	17%	2%	1	0%
Cc1ccc(NC(=O)CSc2nncn2N)cc1C	-1%	0%	-2%	-35%	0	1%
CCCC(NS(=O)(=O)c1ccc(-c2ccc(=O)[nH]n2)s1)c1cccs1 (centres undefined)	-11%	9%	13%	u	-1	7%
Cc1ccccc1OCC(=O)NCC(=O)OCC(=O)c1ccc(Br)cc1	x	10%	x	x	x	x
Cn1c(NC(=O)CCC2CCCCC2)cc(=O)n(C)c1=O	-21%	2.2µM*	u	-2%	-1	7%
CC(=O)C1=C(C)OC(N)=C(C#N)C1c1cccc([N+](=O)[O-])c1 (centres undefined)	-6%	29%	-3%	-10%	-1	4%
CCOC(=O)CN1C(=O)S/C(=C/c2ccc(N3CCCCC3)o2)C1=O	-1%	-5%	-4%	-24%	11	0%
COc1ccccc1C(=O)Nc1ccc2c(c1)nc(CCNC(C)=O)n2C	0%	10µM*	-11%	-6%[7.66 µM]	-3	0%
SMILES	N370S GC mod	BRCA1 expr up	BCR signal inh	Integrin act MD	IL2 activator	Nrf2 activator
CN(c1ccc(C(=O)Nc2ccc3c(c2)OCO3)cc1)S(C)(=O)=O	4%	6.3µM*	1%	17%	1	5%
CN(C)c1ccnc2sc(C(=O)c3ccc(Br)cc3)c(N)c12	7%	71%	3%	23%	0	0%
Cc1occc1C(=O)N/N=C/C=C/c1ccccc1	4%	10µM*	u	u	-1	-5%
C=C(C)CSc1nnc(-c2cccc(Cl)c2)n1N	5%	13µM*	8%	-12%	-1	0%
N=c1c2c(-c3ccccc3)c(-c3ccccc3)n(Cc3ccco3)c2ncn1CCCN1CCOCC1	-24%	-3%	-1%	-62%	-4	0%
Cc1ccc(NC(CC(=O)c2ccccc2)C(=O)O)cc1Cl (centres undefined)	8%	27%	u	0%	-2	18µM*
COc1cc2c3nnc(-c4ccc(F)cc4)c-3cn(Cc3ccccc3F)c2cc1OC	-15%	-2%	u	0%	87*	u
Cc1ccc2c(c1)N=C(c1ccc(F)cc1)CO2	-5%	50%	2%	5%	-1	u
CCn1c(C)cc(/C=C2/SC(=O)N(C(C)C(=O)OC)C2=O)c1C (centres undefined)	-13%	4.5µM*	u	-10%	0	3%
CCOc1ccc(-c2nnc(-c3cccs3)o2)cc1OCC	4%	8.9µM*	3%	6%	-1	0%
c1coc(CNc2ncnc3c2oc2ccccc23)c1	12%	-1%	7%	-32%	0	1.6µM*
O=C(c1ccc(Br)cc1)N1CCC(C(=O)N2CCN(c3ccccc3)CC2)CC1	-10%	-7%	2%	-39%	-1	0%
CCOC(=O)CCN1C(=O)[C@H]2[C@H]3[C@H](O)[C@H](O)C/C(=N/OCc4ccccc4)[C@@H]3CC[C@@H]2C1=O	0%[12.8 µM]	x	x	x	x	x
N#C/C(=C\c1ccc(OCc2ccc(Br)cc2)cc1)C(=O)Nc1cccc(C(=O)O)c1	-18%	7.1µM*	1%	-49%	0	3%
COc1cc(O)c(CC=C(C)C)c(O)c1C(=O)CCc1ccc(O)cc1	1%	-35%	u	-34%	0	-1%
CC1CCCCN1C(=O)c1ccc2c(c1)N(Cc1ccc(F)cc1)C(=O)c1ccccc1S2(=O)=O (centres undefined)	x	-8%	x	x	x	0%
O=C(NCc1ccccn1)C1CCC(=O)N1C1CCCC1 (centres undefined)	x	1%	x	11%	-1	0%
C[C@H](CO)N1C[C@H](C)[C@@H](CN(C)S(=O)(=O)c2ccccc2)OCc2cnnn2CCCC1=O	x	9%	x	-5%	2	0%
Cc1nc2ccccn2c1CN(C)C(=O)C1CCC(=O)N(Cc2cccc(F)c2)C1 (centres undefined)	-12%	-1%	0%	-21%	-4	-1%
CCOC(=O)c1c(C)c(C(=O)NCCc2ccccc2)c(C)n1C	-12%	10µM*	6%	u	0	5%
CN(C)CCN1C(=O)c2ccccc2C1=O	x	27%	-1%	17%	0	0%
Cc1cc(C)n(CCN(C)C(=O)CCc2nnc(CCC3CCCCC3)o2)n1	-6%	11µM*	1%	2%	1	8%
N#C/C(=C/c1ccc(N2CCCCCC2)o1)c1cccc(F)c1	12%	u	-9%	-19%[7.66 µM]	21	13µM*
Cc1sc(NC(=O)/C=C/c2ccco2)c(C(=O)O)c1C	-2%	2.2µM*	u	4%	8	u
COc1cc(C(=O)Nc2nnc(S(=O)(=O)N(C)c3ccccc3)s2)cc(OC)c1OC	x	x	x	x	x	7%
Clc1ccc2nc(-c3ccccc3)c(CN3CCOCC3)n2c1	18µM*	6%	15%	0%[7.66 µM]	4	2%

Source: PubChem
